Source: PubChem BioAssay (NCI)
Several values for one entry are separate records, joined by “and”; a condition that tells them apart may be missing. Identical values can stand only once. Compounds without any hit were thinned out: in the full panel of roughly 79,000, 15% have a hit. Values without a mark were called inactive. Activity calls are given as the source filed them. Cut-off read from the data, not from the text of the source: active = growth inhibition above about 70%; inactive = the rest.

Assay: NCI Yeast Anticancer Drug Screen. Data for the sgs1 mgt1 strain (AID 161);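 note: 0% = growth of cultures given vehicle only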
Details: S. cerevisiae sgs1 mgt1 strain, active compounds read high
Description: Growth inhibition of yeast strains with defined genetic alterations is measured as a screen for potential anti-cancer activity. Selected strains with alterations in DNA damage repair or cell cycle control were exposed to compounds and growth inhibition was measured relative to vehicle treated controls. The strain used in this assay is sgs1 mgt1

[1] = at 5.0 µM (retest, dose inferred, filed as 0.5)
[2] = at 50.0 µM (retest, dose inferred, filed as 5.0)

Row | Compound | growth inhibition [1] | growth inhibition [2] | growth inhibition (at 50.0 µM)
1 | CNC(=O)OCc1c(COC(=O)NC)c(C)n(-c2ccc(Cl)c(Cl)c2)c1C | 5% | 23% | 89.5% (active)
2 | O=C(c1c(F)c(F)c(F)c(F)c1F)c1c(F)c(F)c(F)c(F)c1F | 15% | 74% (active) | 76.7% (active)
3 | CC1C=CN(N(C)C)C2=C1C(=O)c1cnccc1C2=O (stereo not given) | 48% | 86% (active) | 89.7% (active)
4 | CCC(C)/C(C)=N/NC(N)=O (stereo not given) | 5% | 48% | 36.9%
5 | COC1=C(N=[N+]=[N-])C(=O)c2ncccc2C1=O | 42% | 93% (active) | 82.3% (active)
6 | Cc1cccc[c]1[Sn]([Cl])([S]/C(C#N)=N/N=C/c1ccc(N(C)C)cc1)[c]1ccccc1C | 37% | 92% (active) | 98.3% (active)
7 | CCC(C)C(=O)OCC(=O)c1ccc(-c2ccccc2)cc1 (stereo not given) | 6% | -1% | -3.05%
8 | Cc1ccc(N(C=O)c2c([N+](=O)[O-])cc([N+](=O)[O-])c3c2=[N+]([O-])CN=3)cc1 | 12% | 84% (active) | 58.8%
9 | Cc1nc2ccc(Br)cc2c(=O)n1-c1ccc(NC2OCC(O)C(O)C2O)cc1 (stereo not given) | -3% | 34% | 64% and 0.15%
10 | O=[N+]([O-])C(=C(NCc1ccccc1)NCc1ccccc1)C(Cl)=C(Cl)Cl | 2% | 45% | 66%
11 | O=S(=O)(O)CC[S][Sn]([S]CCS(=O)(=O)O)([c]1ccccc1)[c]1ccccc1 | 3% | 95% (active) | 91% (active)
12 | Nc1nc(Nc2ccccc2)nc(Nc2ccccc2)n1 | 3% | 66% | 94% (active)
13 | CC(=O)c1ccc(NCN2C(=O)c3ccccc3C2=O)cc1 | 7% | 25% | –
14 | Clc1ccc(C(c2ccc(Cl)cc2)N2CCNCC2)cc1 | -35% | 98% (active) | –
